Data on 24 molecules can be found in PubChem BioAssay AID1259421 (Broad Institute, 2018).

Molecules are shown by their SMILES. Where “and” joins values, the source holds several entries; their conditions need not be identical. Identical values can stand only once. Screen size: about 6,400 compounds; about 610 (9.5%) were called active. The sample holds actives, similar compounds and a random draw of the others, so the mix is not that of the screen. No stated cut-off is given here; in the data, active means activity change below about -70%; inconclusive means no clear call, values can overlap the other calls; inactive means above that.

The assay is described as follows: Toxoplasma gondii ME49Luc growth in HeLa cells, luciferase, no IFN-y, primary screen (AID 1259421). To be noted: T. gondii ME49Luc in HeLa, 72 h, stronger effect = lower value, concentration not given here.
Regarding `CCC(=O)OCC(=O)C1(OC(=O)CC)C(C)CC2C3CCC4=CC(=O)C=CC4(C)C3(Cl)C(O)CC21C` (centres undefined), the activity change, negative = inhibition is -2.98% (inactive). As for `O=C(O)c1ccc(-c2c[nH]c3ncc(-c4ccccc4)cc23)cc1C1CCCC1`, the figure is -82.2% (active); as for `CCc1ccccc1OC[C@@H](O)CN[C@H]1CCCc2ccccc21`, 23.1% (inactive) and 15.7% (inactive). The result for `CCCN(CCC)CC1CCCCN1CCNC(=O)N1c2ccccc2C(=O)Nc2cccnc21` (centres undefined) reads 3.45% (inactive); that for `O=c1c(OC2OC(CO)C(O)C(O)C2O)c(-c2ccc(O)c(O)c2)oc2cc(O)cc(O)c12` (centres undefined), -1.42% (inactive). For the molecule `O=C(CO)C(O)C(O)C(O)CO` (centres undefined), the activity change, negative = inhibition was 2.77% (inactive). On to `O=c1[nH]c2cc(Cl)c(Cl)cc2[nH]c1=O`, for which the activity change, negative = inhibition was -86.2% (active). `CC(=O)c1c(O)cc(O)cc1O`: the activity change, negative = inhibition was 6.7% (inactive). The result for `CC[C@@H](CO)Nc1nc(NCc2ccccc2)c2ncn(C(C)C)c2n1` reads -3.07% (inactive). Turning to `O=c1[nH]ccc2c(S(=O)(=O)N3CCCNCC3)cccc12`, the activity change, negative = inhibition is 13.8% (inactive) and 2.48% (inactive).

Regarding `O=C(NC1CCN(CCc2c[nH]c3ccccc23)CC1)c1ccccc1`, the activity change, negative = inhibition was 10.9% (inactive). The result for `O=C(O)c1cc(=O)c2cccc(O)c2[nH]1` reads -75.2% (active).

On to `CCCCCCCCCCCCCCOS(=O)(=O)O`, for which the activity change, negative = inhibition is 8.96% (inactive).

Take `Cc1ccc2c(c1)C(=O)C1(O)CCN(c3ccccc3)C1=N2` (centres undefined): the activity change, negative = inhibition is 12.8% (inactive).

Turning to `C/C(=N\NC(=S)N1CCC1)c1ccccn1`, the activity change, negative = inhibition was -84.6% (active). As for `CC[C@@H](C(=O)C(C)[C@@H](O)[C@H](C)CCc1ccc(C)c(O)c1C(=O)O)C1OC(CC)(C2CC[C@](O)(CC)[C@H](C)O2)C[C@@H]1C` (some centres undefined), the activity change, negative = inhibition was -85.8% (active).

Regarding `NC(Cn1ccc(=O)n(Cc2ccccc2C(=O)O)c1=O)C(=O)O` (centres undefined), the activity change, negative = inhibition was 7.15% (inactive).

As for `Nc1cc2ncnc(Nc3cccc(Br)c3)c2cc1N`, the activity change, negative = inhibition is 4.16% (inactive). Take `O=C(O)[C@@H]1C[C@H]2C[C@@H](CCc3nn[nH]n3)CC[C@H]2CN1`: the activity change, negative = inhibition was 15.6% (inactive). As for `CCNC(=O)CCC/C=C/C[C@@H]1[C@H](C=C[C@H](O)CCc2ccccc2)[C@@H](O)C[C@@H]1O`, the figure is -1.53% (inactive). The result for `CC(O)COC[C@H]1O[C@@H]2O[C@H]3[C@H](O)[C@@H](O)[C@@H](O[C@H]4[C@H](O)[C@@H](O)[C@@H](O[C@H]5[C@H](O)[C@@H](O)[C@@H](O[C@H]6[C@H](O)[C@@H](O)[C@@H](O[C@H]7[C@H](O)[C@@H](O)[C@@H](O[C@H]8[C@H](O)[C@@H](O)[C@@H](O[C@H]1[C@H](O)[C@H]2O)O[C@@H]8COCC(C)O)O[C@@H]7COCC(C)O)O[C@@H]6COCC(C)O)O[C@@H]5COCC(C)O)O[C@@H]4COCC(C)O)O[C@@H]3COCC(C)O` (some centres undefined) reads 10.2% (inactive); that for `C#C[C@]1(O)CCC2C3CCC4=CC(=O)CCC4C3C(=C)CC21CC` (some centres undefined), 16.2% (inactive). The result for `CC(C)c1nc(N(C)S(C)(=O)=O)nc(-c2ccc(F)cc2)c1/C=C/[C@@H](O)C[C@@H](O)CC(=O)O` reads 15.1% (inactive) and -35.2% (inactive). Take `CCOCCn1c(C2CCN(CCc3ccc(C(C)(C)C(=O)O)cc3)CC2)nc2ccccc21`: the activity change, negative = inhibition is 20.9% (inactive).
